SMILES strings stand for the structures. The whole screen tested about 39,000 compounds, of which about 500 (1.3%) were called active. Only a selection was taken, and actives are over-represented in it overall.

The assay relates to S. aureus RN4220. Kind of assay: growth inhibition call (relative growth <= 0.2). The following applies: 50 µM.
As for `COc1ccc(NC(=O)N(C)C[C@@H]2OCCCC[C@H](C)Oc3ccc(NS(=O)(=O)c4ccc(Cl)cc4)cc3C(=O)N([C@H](C)CO)C[C@H]2C)cc1`, the growth inhibition call is “inactive”.
In the case of `CCOC(=O)CNC(=O)c1cc(C)on1` it was “inactive”; in that of `COC(=O)N/N=C/c1c[n+]([O-])c2ccccc2[n+]1[O-]`, “inactive”.
With `C[C@@H]1CCCCO[C@@H](CN(C)Cc2ccncc2)[C@@H](C)CN([C@H](C)CO)C(=O)c2cc(NC(=O)Nc3ccc(F)cc3)ccc2O1` the entry was “inactive”; with `COc1ccc(S(=O)(=O)N(C)C[C@@H]2Oc3c(NC(=O)C4CC4)cccc3C(=O)N([C@@H](C)CO)C[C@@H]2C)cc1`, “inactive”.
With `CC(=O)C1C(=O)C=C(C)OC1=O` (stereo not given) the entry was “inactive”; with `Oc1ccc(O)cc1`, “inactive”; with `CC(=O)OC[C@H]1O[C@H](n2ccc(=O)[nH]c2=O)[C@@H](OC(C)=O)[C@@H]1OC(C)=O`, “inactive”.
Consider `Cc1onc(-c2ccccc2Cl)c1C(=O)NC1C(=O)N2C1SC(C)(C)C2C(=O)[O-].[Na+]` (stereo not given), for which the growth inhibition call was “active”.
With `C[C@H]1CN([C@@H](C)CO)C(=O)c2cc(NC(=O)Nc3ccc(C(F)(F)F)cc3)ccc2O[C@H]1CN(C)Cc1ccc(C(=O)O)cc1` the entry was “inactive”.
With `C[C@H](CO)N1C[C@H](C)[C@H](CN(C)Cc2ccc(C(=O)Nc3ccccc3N)cc2)Oc2c(NC(=O)Nc3cccc4ccccc34)cccc2C1=O` the entry was “inactive”; with `C[C@@H]1CN([C@@H](C)CO)C(=O)c2cc(NS(=O)(=O)c3cn(C)cn3)ccc2O[C@@H](C)CCCCO[C@@H]1CN(C)S(=O)(=O)c1cccs1`, “inactive”; with `Cn1cncc1[C@@](N)(c1ccc(Cl)cc1)c1ccc2c(c1)c(-c1cccc(Cl)c1)cc(=O)n2C`, “active”.
Turning to `Cc1ccnc(NC(=O)Cn2cnc3c2c(=O)n(C)c(=O)n3C)c1`, the growth inhibition call was “inactive”.
On to `CS(=O)(=O)N1[C@@H]2c3ccc(-c4ccccc4)c(=O)n3C[C@H]1[C@H](CO)[C@H]2C(=O)NCC1CC1`, for which the growth inhibition call was “inactive”.
With `Cc1cn([C@@H]2C[C@H](O)[C@@H](CO)O2)c(=O)[nH]c1=O` the entry was “inactive”; with `Cc1ccccc1C(OCCN(C)C)c1ccccc1.O=C(O)CC(O)(CC(=O)O)C(=O)O` (stereo not given), “inactive”.
With `C[C@H]1CN([C@@H](C)CO)C(=O)c2cccc(NC(=O)c3cnccn3)c2O[C@H]1CN(C)Cc1ccc(C(=O)O)cc1` the entry was “inactive”; with `Cc1onc(-c2c(Cl)cccc2Cl)c1C(=O)NC1C(=O)N2C1SC(C)(C)C2C(=O)[O-].[Na+]` (stereo not given), “active”; with `Cc1noc(C)c1NC(=O)N(C)C[C@H]1OCCCC[C@@H](C)Oc2ccc(NC(=O)NC3CCCCC3)cc2C(=O)N([C@H](C)CO)C[C@@H]1C`, “inactive”.
With `Cc1c(N)nc([C@H](CC(N)=O)NC[C@H](N)C(N)=O)nc1C(=O)N[C@H](C(=O)N[C@H](C)[C@@H](O)[C@H](C)C(=O)N[C@H](C(=O)NCCc1nc(-c2nc(C(=O)NCCCNCCCCN)cs2)cs1)[C@@H](C)O)[C@@H](O[C@@H]1O[C@@H](CO)[C@@H](O)[C@H](O)[C@@H]1O[C@@H]1O[C@H](CO)[C@@H](O)[C@H](OC(N)=O)[C@@H]1O)c1c[nH]cn1` the entry was “active”.
Turning to `COc1cc([C@@H]2c3cc4c(cc3[C@@H](O[C@@H]3O[C@@H]5CO[C@@H](C)O[C@H]5[C@H](O)[C@H]3O)[C@H]3COC(=O)[C@H]23)OCO4)cc(OC)c1O`, the growth inhibition call is “active”.
In the case of `CCCC1CC(C(=O)NC(C(C)O)C2OC(SC)C(O)C(O)C2O)N(C)C1.Cl` (stereo not given) it was “active”; in that of `CON=C(C(=O)N[C@@H]1C(=O)N2C(C(=O)OCOC(=O)C(C)(C)C)=C(C=Cc3scnc3C)CS[C@H]12)c1csc(N)n1`, “active”.
With `C[C@@H]1CCCCO[C@H](CN(C)C(=O)NC2CCCCC2)[C@@H](C)CN([C@@H](C)CO)C(=O)c2cc(NC(=O)CCC(F)(F)F)ccc2O1` the entry was “inactive”.
In the case of `Cc1noc(C)c1S(=O)(=O)Nc1ccc2c(c1)C(=O)N([C@@H](C)CO)C[C@H](C)[C@@H](CN(C)C(=O)Nc1ccc3c(c1)OCO3)O2` it was “inactive”.
For the compound `C[C@@H]1CN([C@@H](C)CO)C(=O)Cc2cc(NC(=O)C3CC3)ccc2O[C@@H]1CN(C)C(=O)Nc1ccc2c(c1)OCO2`, the growth inhibition call is “inactive”.
Regarding `Cc1cc(C(=O)Nc2cccc3c2O[C@H](CN(C)Cc2ccc4c(c2)OCO4)[C@H](C)CN([C@@H](C)CO)C3=O)n(C)n1`, the growth inhibition call is “inactive”.
With `COC(=O)c1c2oc(c1C(=O)OC)C(=O)N[C@H](Cc1ccccc1)Cn1cc(nn1)[C@@H](Cc1ccccc1)NC(=O)N[C@@H](COC(=O)NCCCCCC(=O)NO)CC2` the entry was “inactive”; with `O=C(NC1CC1)[C@@H]1c2ccccc2C(=O)N(Cc2cc(F)cc(C(F)(F)F)c2)[C@H]1c1ccc(CO)cc1`, “inactive”; with `O=C([C@H]1CCCO1)N1CCNCC1`, “inactive”.
In the case of `COc1cc(N2CCC(N3CCN(C)CC3)CC2)ccc1Nc1ncc(Cl)c(Nc2ccccc2S(=O)(=O)C(C)C)n1` it was “inactive”; in that of `CC(C)(O/N=C(\C(=O)N[C@@H]1C(=O)N2C(C(=O)O)=C(C[n+]3ccccc3)CS[C@H]12)c1csc(N)n1)C(=O)O`, “inactive”.
For the compound `COc1ccc(S(=O)(=O)N(C)C[C@@H]2Oc3c(NC(=O)C4CCOCC4)cccc3C(=O)N([C@H](C)CO)C[C@H]2C)cc1`, the growth inhibition call is “inactive”.
In the case of `O=C(C[C@@H]1CC[C@H]2[C@@H](COC[C@@H](O)CN2C(=O)Nc2ccc(C(F)(F)F)cc2)O1)NCCc1ccncc1` it was “active”; in that of `CC(C)NC(=O)N(C)C[C@H]1OCCCC[C@H](C)Oc2ccc(NC(=O)Nc3ccccc3)cc2C(=O)N([C@@H](C)CO)C[C@H]1C`, “inactive”.
Regarding `O=c1[nH]c(=O)n([C@H]2C[C@H](O)[C@@H](CO)O2)cc1F`, the growth inhibition call is “active”.
In the case of `C[C@H](CO)N1C[C@H](C)[C@@H](CN(C)S(=O)(=O)c2cn(C)cn2)Oc2ccc(NC(=O)CCCN(C)C)cc2C1=O` it was “inactive”.
With `COC(=O)c1c(C)c2c(c(C)c1O)OC(=O)c1c(C)c(Cl)c(O)c(Cl)c1O2` the entry was “active”; with `Cc1ccc(S(=O)(=O)Nc2ccc3c(c2)C(=O)N([C@@H](C)CO)C[C@H](C)[C@@H](CN(C)C(=O)Nc2ccc(C(F)(F)F)cc2)OCCCC[C@H](C)O3)cc1`, “inactive”; with `Cc1ccc(S(=O)(=O)N(C)C[C@H]2Oc3ccc(NC(=O)NC(C)C)cc3CC(=O)N([C@H](C)CO)C[C@H]2C)cc1`, “inactive”.
In the case of `CO[C@@H]1CN(C)C(=O)c2ccc(NC(=O)Nc3cccc(Cl)c3)cc2OC[C@@H](C)N(C(=O)Nc2c(C)noc2C)C[C@H]1C` it was “inactive”; in that of `C[C@H](CO)N1C[C@H](C)[C@H](CN(C)CC2CC2)OCCCC[C@H](C)Oc2ccc(NC(=O)Cc3ccccc3)cc2C1=O`, “inactive”.
With `C[C@@H]1CN([C@@H](C)CO)C(=O)c2cccc(NC(=O)Nc3ccccc3)c2O[C@@H]1CN(C)C(=O)Nc1ccc(C(F)(F)F)cc1`, the growth inhibition call is “inactive”.
Turning to `CC(C)NC(=O)Nc1ccc2c(c1)CC(=O)N([C@H](C)CO)C[C@@H](C)[C@@H](CN(C)C(=O)NC1CCCCC1)O2`, the growth inhibition call was “inactive”.
In the case of `Cc1noc(C)c1NC(=O)N(C)C[C@@H]1OCCCC[C@@H](C)Oc2ccc(NC(=O)C3CCCCC3)cc2C(=O)N([C@@H](C)CO)C[C@@H]1C` it was “inactive”; in that of `Cc1ccc(C(=O)O)c(=O)n1C`, “inactive”.
In the case of `COc1ccc(CN(C)C[C@@H]2OCCCC[C@@H](C)Oc3ccc(NC(=O)Nc4ccc(C(F)(F)F)cc4)cc3C(=O)N([C@@H](C)CO)C[C@@H]2C)cc1` it was “inactive”.
With `CCOc1cc(OCC)cc(C(=O)N[C@@H](Cc2ccc(-n3cc(CCC(=O)NO)nn3)cc2)C(=O)OC)c1` the entry was “inactive”; with `COc1ccc(CNC(=O)C[C@H]2CC[C@@H]3[C@@H](COc4ccc(NC(=O)C(C)C)cc4C(=O)N3C)O2)cc1`, “inactive”.
Regarding `CC(=O)NCC1CN(c2ccc(N3CCOCC3)c(F)c2)C(=O)O1` (stereo not given), the growth inhibition call was “active”.
Take `CC(C)NC(=O)N(C)C[C@H]1Oc2ccc(NC(=O)Nc3ccc4c(c3)OCO4)cc2CC(=O)N([C@@H](C)CO)C[C@H]1C`: the growth inhibition call is “inactive”.
In the case of `Cc1noc(C)c1NC(=O)N(C)C[C@@H]1Oc2ccc(NC(=O)C3CC3)cc2CC(=O)N([C@H](C)CO)C[C@H]1C` it was “inactive”; in that of `C[C@H](CO)N1C[C@H](C)[C@H](CN(C)S(=O)(=O)c2cn(C)cn2)Oc2ncc(-c3cc4ccccc4o3)cc2C1=O`, “inactive”.
With `COc1c(C)cc(-c2cc3c(c(CCc4ccccc4)n2)[Si](C(C)C)(C(C)C)O[C@H]3c2ccccc2)cc1C` the entry was “active”; with `NC(=O)c1cc[n+](CC2=C(C(=O)[O-])N3C(=O)C(NC(=O)C(c4ccccc4)S(=O)(=O)[O-])C3SC2)cc1.[Na+]` (stereo not given), “inactive”; with `OCC(CO)NC1CC(O)(CO)C(O)C(O)C1O` (stereo not given), “inactive”.
With `COc1ccc(NC(=O)Nc2ccc3c(c2)C(=O)N([C@@H](C)CO)C[C@@H](C)[C@H](CN(C)Cc2ccc(C(=O)O)cc2)OCCCC[C@H](C)O3)cc1` the entry was “inactive”; with `Nc1nnc(-c2ccc([N+](=O)[O-])o2)o1`, “active”.
`N=C(N=C(N)N)Nc1cc(-c2cccs2)n[nH]1`: the growth inhibition call is “inactive”.
In the case of `O=C(C[C@H]1CC[C@@H]2[C@H](COC[C@H](O)CN2C(=O)Nc2cccc(Cl)c2)O1)NCCCN1CCOCC1` it was “inactive”; in that of `CO[C@@H]1[C@@H](O[C@@H]2O[C@H](C)[C@@H](O[C@H]3C[C@@](C)(O)[C@@H](OC(=O)CC(C)C)[C@H](C)O3)[C@H](N(C)C)[C@H]2O)[C@@H](CC=O)C[C@@H](C)[C@@H](O)/C=C\C=C/C[C@@H](C)OC(=O)C[C@H]1OC(C)=O`, “active”; in that of `NCC[C@H](O)C(=O)N[C@@H]1C[C@H](N)[C@@H](O[C@H]2O[C@H](CN)[C@@H](O)[C@H](O)[C@H]2O)[C@H](O)[C@H]1O[C@H]1O[C@H](CO)[C@@H](O)[C@H](N)[C@H]1O`, “active”.
In the case of `CCC1OC(=O)C(C)C(OC2CC(C)(OC)C(O)C(C)O2)C(C)C(OC2OC(C)CC(N(C)C)C2O)C(C)(O)CC(C)C(=O)C(C)C(O)C1(C)O` (stereo not given) it was “active”; in that of `C[C@H](CO)N1C[C@H](C)[C@H](CN(C)C(=O)Nc2ccccc2)Oc2c(NS(=O)(=O)c3cn(C)cn3)cccc2C1=O`, “inactive”.

Source of the values: the antibiotic and cytotoxicity screens of Wong et al. (2023).
